Here are results for 97 molecules from PubChem BioAssay AID435003 (Sanford-Burnham Center for Chemical Genomics, 2010).

Among all 330,000 compounds or so, about 1,700 (0.52%) were called active. What follows is part of a selection rich in actives, with near analogues and random picks from the rest. Values without a mark were called inactive. Cut-off read from the data, not from the text of the source: active = inhibition above about 50%; inactive = the rest.

The nature of this assay: lowers stimulated NF-kB reporter luminescence – cell-based, uHTS, TCR NF-kB activation inhibitor project, primary screen (AID 435003). As to conditions: Jurkat, PMA/ionomycin-induced NF-kB luciferase reporter, at 4 µM, stronger effect = higher value. (In a reporter assay the amount or activity of a reporter protein is the signal.)
The term inhibition denotes the change of the read-out against control, counted positive when it falls. Turning to `C/C=C(\C)C(=O)N1CC2(CC(c3cccc(NC(=O)CCCCC)c3)=NO2)C[C@@H]1C(N)=O` (some centres not stated), the inhibition is 2.26%.
Consider `CC(C)CC[n+]1ccn(C2=C([O-])c3ccccc3C(=O)/C2=N\S(=O)(=O)c2ccccc2)c1`, for which the inhibition was 6.27%.
As for `CCCC(=O)Nc1nc2ccc(NC(=O)c3cccnc3)cc2s1`, the inhibition was 40.8%.
As for `O=C(Nc1cccc(S(=O)(=O)N2CCCCC2)c1)c1cncc(Br)c1`, the figure is -9.4%; as for `COc1cc(OC)nc(N/N=C(\c2ccccc2)c2ccncc2)n1`, -5.67%.
As for `CSc1nc2ccc(NC(=O)c3c(F)cccc3F)cc2s1`, the figure is -93.5%.
As for `CC(=NCc1ccco1)c1c(C(F)(F)F)[nH]n(-c2nc3ccccc3s2)c1=O`, the figure is -104%.
With `COc1ccc(Nc2ncnc3ccc(Br)cc23)c(OC)c1`, the inhibition is 59.8% (active).
Regarding `N#Cc1ccc(-c2ccc(Cl)cc2)nc1Oc1ccc(F)cc1`, the inhibition was -19.4%.
As for `COc1ccc(-c2c(NC(=O)c3ccco3)oc3ccc(Cl)cc3c2=O)cc1`, the figure is -5.27%; as for `O=C(COC(=O)c1ccc([N+](=O)[O-])cc1Cl)NC(=O)c1ccccc1`, 3.88%.
As for `Cc1c(/C=N/N2C(=O)C3C4C=CC(C4)C3C2=O)c2ccccc2n1C` (configuration not stated), the figure is -10.4%; as for `COC(=O)c1sccc1NC(=S)Nc1ccc(C)cc1`, -16.1%; as for `CCCOc1ccc(C2NC(=O)NC(c3ccccc3)=C2C(C)=O)cc1OCC` (configuration not stated), 2.86%.
For `O=C(O)CCCCCNc1ncnc2ccc(Br)cc12`, the inhibition was 5.8%.
As for `CC(C)Oc1ccc(/C=N/NC(=O)c2nnn(-c3nonc3N)c2CN(C)C2CCCCC2)cc1`, the figure is -10.3%; as for `CSc1ccc(NC(=O)N2CC(C)OC(C)C2)cc1` (configuration not stated), 21.7%.
As for `COc1ccc(CS(=O)/C(Cl)=C(/Cl)C(=O)Nc2ccc(OC)nc2)cc1` (configuration not stated), the figure is 99.4% (active); as for `Cc1ccccc1N1CCN(Cc2nc(Cc3ccccc3F)no2)CC1`, 5.46%; as for `COc1ccc(C2=Nn3c(nnc3-c3ccccc3OC)SC2)cc1OC1CCCC1`, 57.3% (active).
Regarding `CCOc1ccc(C(=O)Nc2ccc(CN3CCOCC3)cc2)cc1Cl`, the inhibition was -22.2%.
As for `CC(C)Oc1ccc(C(=O)NC(C)(C)CO)cc1`, the figure is -5.78%; as for `COc1ccc(Cc2nnc(N/N=C/c3ccccc3O)[nH]c2=O)cc1OC`, 10.5%.
With `COC(=O)C1=NNC2(c3ccc(C)cc3)C(=O)N(c3cccc(C)c3C)C(=O)C12` (configuration not stated), the inhibition is -13.7%.
As for `Cc1c(C)c(C)c(S(=O)(=O)N2CCC3(CC2)OCCO3)c(C)c1C`, the figure is -2.3%.
As for `COc1cc(C(=S)NC2CCCCC2)ccc1O`, the figure is -4.8%; as for `CC1(C(=O)O)CCC(C(=O)Nc2ccc(Cl)c(Cl)c2)C1(C)C` (configuration not stated), -8.65%; as for `COc1ccc(NCc2nnc(SCc3ccccc3)n2-c2ccc(OC)cc2)cc1`, -6.88%.
As for `O=C(/C=C/c1ccc([N+](=O)[O-])o1)NNC(=O)c1ccc(F)cc1`, the figure is 75.6% (active); as for `O=C(NC(=O)c1ccc(Cl)c(Cl)c1)OC1CCS(=O)(=O)C1` (configuration not stated), 2.78%; as for `O=[N+]([O-])/C=C1\CCCCCN1`, -12.2%.
Turning to `CN(C)C(CNC(=O)c1ccc(S(=O)(=O)NCc2ccco2)cc1)c1ccccc1` (configuration not stated), the inhibition is -19.3%.
As for `CC(C)n1c(-c2ccncc2)n[nH]c1=S`, the figure is 11.1%; as for `COc1cccc(Oc2ccc(N)cc2)c1`, 0.758%.
As for `CCC/C=C(\CCC)C(NC(=O)Cc1ccccc1)c1ccc(C(=O)OC)cc1` (configuration not stated), the figure is 25.8%.
As for `CCc1ccc(NC(=O)Cn2nnc(C(=O)NCc3ccc(OC)cc3)c2N)cc1`, the figure is 13.8%; as for `O=[N+]([O-])c1ccccc1S(=O)(=O)Nc1cccc2cccnc12`, 70.3% (active); as for `COc1ccc(N(CC(=O)Nc2cc(OC)cc(OC)c2)S(=O)(=O)c2c(C)n[nH]c2C)cc1`, -11.8%.
For `Nc1c(C(=O)Nc2ccc3c(c2)OCCO3)nnn1Cc1ccccc1`, the inhibition was -98.1%.
For `COc1ccccc1C1CCN(c2ccc([N+](=O)[O-])cn2)CC1`, the inhibition is 1.45%.
As for `CCN(CC)CCCNC(=O)c1cc2c(=O)[nH]c3ccc(C)cc3c2s1`, the figure is -1.96%; as for `COc1ccc(CNS(=O)(=O)c2ccc(-c3cnc(C4CC4)o3)cc2)cc1`, 18.4%.
On to `CC1(C)OC(=O)N2CCc3ccccc3C21C` (configuration not stated), for which the inhibition is 11.5%.
As for `Cc1ccc(S(=O)(=O)N(C)C)cc1NC(=O)c1n[nH]c(=O)c2ccccc12`, the figure is -17.4%; as for `C#CCSc1nnc(-c2sc3ccccc3c2Cl)o1`, -65.2%.
As for `CC1=Nn2c(nnc2-c2ccccc2)SC1`, the inhibition is -7.08%.
For the molecule `COc1ccc(CCNC(=O)/C(C#N)=C2\N=C(NC(=O)c3cccs3)c3ccccc32)cc1`, the inhibition is -17.6%.
With `COc1cc(N=Cc2c(O)[nH]c3ccccc23)cc(OC)c1OC`, the inhibition was 76.1% (active).
As for `CC(=O)Nc1ccc(Nc2c3ccccc3nc3ccccc23)cc1`, the inhibition is 61.6% (active).
As for `Cc1cc(N/N=C\c2ccc(Br)cc2)nc(-n2nc(C)cc2C)n1`, the figure is 27.2%; as for `Cc1ccc2c(c1)N(CC(=O)NCCCN1CCCCC1)C(=O)c1cccnc1O2`, -8.41%.
As for `CC1Sc2ccc(S(=O)(=O)CCC(=O)NCc3ccccc3Cl)cc2NC1=O` (configuration not stated), the figure is 7.46%.
As for `Cc1ccc(S(=O)(=O)N(C)C2(C)CCS(=O)(=O)C2)cc1` (configuration not stated), the figure is 7.55%.
With `Cc1cc(C(=O)OCC(=O)NCc2ccco2)c(C)n1-c1ccccc1`, the inhibition is 54.7% (active).
Regarding `CC1(C)CC(CCC(=O)Nc2ccccc2Cl)C(=O)O1` (configuration not stated), the inhibition was 5.25%.
Turning to `CCOc1ccc(N/C=C/C(=O)c2cc(OC)c(OC)c(OC)c2)cc1`, the inhibition is 44.3%.
In the case of `O=C(NCc1ccc2c(c1)OCO2)c1cc(F)c(F)cc1Cl`, the inhibition was -12%.
As for `O=C1NC(c2cc3c(cc2Cl)OCO3)Oc2ccccc21` (configuration not stated), the figure is -7.28%.
As for `Nc1cccnc1Sc1ccccc1`, the figure is 3.25%; as for `O=C(Nc1ccccc1C(=O)N1CCOCC1)c1ccc(CSc2ccccc2)cc1`, -0.886%; as for `O=C(COC(=O)c1ccccc1O)NCc1ccco1`, -0.428%.
As for `Cc1cccc(N(C)C(=O)c2cc3c(=O)[nH]c4ccc(C)cc4c3s2)c1`, the figure is 65.1% (active).
Consider `C[C@@H]1NC(=O)[C@@]2(C)[C@@H](c3ccccc3)[C@H]3COc4ccccc4[C@@H]3N2C1=O`, for which the inhibition was 7.9%.
As for `CCN1CCN(c2ccc(NC(=O)c3cnccn3)cc2)CC1`, the figure is -79.3%; as for `COc1ccccc1C(=O)Nc1ccc(OCc2nnc3c4ccccc4c(C)nn23)cc1`, 15.2%.
As for `Cc1ccc(S(=O)(=O)N2CCCCC2)cc1NC(=O)CCNC(=O)c1ccccc1`, the figure is 1.31%.
On to `C=CCOc1cccc(C2NC(=O)c3ccccc3O2)c1` (configuration not stated), for which the inhibition is 3.44%.
As for `C/C(CC(O)(/C=N/O)c1ccccc1)=N\O` (configuration not stated), the figure is -6.87%.
As for `O=C(N/N=C/c1cccc(O)c1)c1cc2c(ccc3ccccc32)o1`, the figure is 7.99%; as for `CCOc1ccc(C2C(C(=O)NC)=C(C)Nc3nc4ccccc4n32)cc1OC` (configuration not stated), 6.25%; as for `COc1ccc(C)cc1NC(=O)C(OC(=O)c1cccc(S(=O)(=O)N(C)c2ccccc2)c1)c1ccccc1` (configuration not stated), 10.1%.
As for `COc1ccc(Nc2cc(C)nc(-n3nc(C)cc3C)n2)cc1`, the figure is 68.7% (active); as for `COc1ccccc1-c1nnc2n1N=C(c1ccc(OC(F)F)c(OCC3CC3)c1)CS2`, 21.8%; as for `CCOCCCn1c(NN)nc2ccccc2c1=O`, -7.49%.
In the case of `c1ccc(-n2cccc2)c(N2CCCCC2)c1`, the inhibition is 6.35%.
Take `COc1ccc2cc1Oc1ccc(cc1)C[C@H]1c3cc(c(OC)cc3CCN1C)Oc1c(O)c(OC)cc3c1[C@H](C2)N(C)CC3`: the inhibition is 81.7% (active).
`CCOc1ccccc1OCCCNCc1ccccc1`: the inhibition is -8.28%.
Turning to `O=C(c1c(F)cccc1Cl)N1CCN(S(=O)(=O)c2ccc3c(c2)OCCCO3)CC1`, the inhibition is -0.00048%.
As for `N=c1c2c(-c3ccccc3)c(-c3ccccc3)n(Cc3ccccc3)c2ncn1CCCO`, the figure is 58.6% (active); as for `N#Cc1c(NC(=O)c2ccc(N3CCOCC3)c([N+](=O)[O-])c2)sc2c1CCCC2`, -30%; as for `CCOc1cc(C(=O)N2CCc3cc(OC)c(OC)cc3C2)ccc1OC(F)F`, 78.8% (active).
As for `CCOc1ccccc1CNS(=O)(=O)c1cc(-c2cc(C)no2)ccc1C`, the figure is 18%; as for `NC1=NC2(CCCCC2)N(c2ccc(F)cc2F)C(N)=N1`, 2.27%.
Regarding `Cc1ccc(NC(=O)NNC(=O)c2sccc2-n2cccc2)cc1`, the inhibition was 6.7%.
As for `OCCNCc1cccc(OCc2ccccc2Cl)c1`, the figure is 4.83%; as for `COc1cccc(CN2CCNC(=O)C2CC(=O)N(C)CCc2ccccn2)c1` (configuration not stated), -0.459%; as for `Cc1ccc(S(=O)(=O)C2(S(=O)(=O)c3ccc(C)cc3)CCCC2)cc1`, 59.5% (active).
On to `Cc1cc(=O)oc2cc(OCC3CC(c4ccccc4Cl)=NO3)ccc12` (configuration not stated), for which the inhibition is 80.2% (active).
In the case of `CCC(C)NC(=O)C1c2ccccc2C(=O)N1Cc1ccccc1` (configuration not stated), the inhibition was -0.632%.
As for `CCCOC(=O)c1[nH]c2c(c1C)C(=O)CC(c1cccs1)C2` (configuration not stated), the figure is 60.8% (active).
With `Cn1ccc(=Nc2ccc(NC(=O)c3ccc(N=c4ccn(C)c5ccc([N+](=O)[O-])cc45)cc3)cc2)cc1`, the inhibition is 51.3% (active).
For the molecule `CC(C)(C)Nc1c(-c2cccs2)nc2ccccn12`, the inhibition is -10.6%.
As for `Cc1cccc(CNS(=O)(=O)c2ccc(-c3cnc(C4CC4)o3)cc2)c1`, the figure is 5.99%.
As to `COc1cccc(-n2c(=S)[nH]c3c(oc4ccccc43)c2=O)c1`, the inhibition is -22.5%.
Consider `O=c1cc(-c2ccccc2)[nH]c2cc(F)ccc12`, for which the inhibition is 61.5% (active).
As for `Cc1cc(/C=N/n2cnnc2)c(C)n1-c1ccc2ncccc2c1`, the figure is 9.47%; as for `CN=c1scc(-c2cc(OC)ccc2OC)n1/N=C/c1c(C)[nH]c2ccccc12`, -10.3%.
